According to PMC7862700, “An all-to-all approach to the identification of sequence-specific readers for epigenetic DNA modifications on cytosine”:

Experiments:
Assay in all cases: DAPPL (digital affinity profiling via proximity ligation, sequencing); 10 mM Tris-HCl pH 7.5, 50 mM NaCl, 1 mM DTT, 4% glycerol, room temperature, 30 min; GST-TFs on glutathione beads, 16-mer random dsDNA library, 0.1% formaldehyde crosslink after washing; high values mean tight binding
FLI1 = molecular target: T1, FLI1 (Homo sapiens, UniProt Q01543 1-452); details: protein: recombinant; tags: N-terminal GST; dsDNA, one strand shown
T1 sequence: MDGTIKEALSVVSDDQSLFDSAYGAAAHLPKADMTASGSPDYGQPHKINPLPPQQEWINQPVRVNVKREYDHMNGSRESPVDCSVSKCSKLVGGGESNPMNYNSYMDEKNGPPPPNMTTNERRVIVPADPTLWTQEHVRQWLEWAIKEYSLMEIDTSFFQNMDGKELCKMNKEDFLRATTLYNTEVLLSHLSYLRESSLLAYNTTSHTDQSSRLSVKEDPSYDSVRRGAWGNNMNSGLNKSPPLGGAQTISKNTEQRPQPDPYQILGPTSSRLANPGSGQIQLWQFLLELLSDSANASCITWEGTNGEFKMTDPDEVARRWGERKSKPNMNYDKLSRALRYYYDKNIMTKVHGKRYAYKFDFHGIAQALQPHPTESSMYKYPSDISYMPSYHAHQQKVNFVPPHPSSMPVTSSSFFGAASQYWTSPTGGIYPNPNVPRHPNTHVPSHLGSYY
How it was run: (§1)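 Pools were built from human transcription factors expressed in yeast as GST fusions, captured on glutathione beads and DNA-barcoded, along with a tag-only sample. Incubation with 200 nmole of a 16-mer random double-stranded DNA library lasted 30 min at room temperature in Tris/NaCl/DTT/glycerol buffer, and was followed by washing, 0.1% formaldehyde crosslinking, proximity ligation, PCR amplification and Illumina NextSeq500 sequencing. Binding signal is the quotient of each hexamer's read frequency for a factor and its frequency for the tag-only sample.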

ELK1 = molecular target: T2, ELK1 (Homo sapiens, UniProt P19419 1-428); details: protein: recombinant; tags: N-terminal GST; dsDNA, one strand shown
T2 sequence: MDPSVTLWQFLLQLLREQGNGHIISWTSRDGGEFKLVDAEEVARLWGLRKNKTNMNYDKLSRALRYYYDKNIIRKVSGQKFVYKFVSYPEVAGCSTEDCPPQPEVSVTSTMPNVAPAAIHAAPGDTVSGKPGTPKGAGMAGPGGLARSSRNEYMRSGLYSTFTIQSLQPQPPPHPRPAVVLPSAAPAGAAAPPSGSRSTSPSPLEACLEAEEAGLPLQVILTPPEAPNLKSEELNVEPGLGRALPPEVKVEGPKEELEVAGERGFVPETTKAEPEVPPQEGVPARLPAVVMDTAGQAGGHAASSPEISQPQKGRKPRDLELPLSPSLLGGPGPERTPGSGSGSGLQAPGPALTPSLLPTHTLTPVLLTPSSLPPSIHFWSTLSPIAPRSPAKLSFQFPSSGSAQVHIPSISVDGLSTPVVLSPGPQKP
How it was run: as §1

GABPA = molecular target: T3, GABPA (Homo sapiens, UniProt Q06546 1-454); details: protein: recombinant; tags: N-terminal GST; dsDNA, one strand shown
T3 sequence: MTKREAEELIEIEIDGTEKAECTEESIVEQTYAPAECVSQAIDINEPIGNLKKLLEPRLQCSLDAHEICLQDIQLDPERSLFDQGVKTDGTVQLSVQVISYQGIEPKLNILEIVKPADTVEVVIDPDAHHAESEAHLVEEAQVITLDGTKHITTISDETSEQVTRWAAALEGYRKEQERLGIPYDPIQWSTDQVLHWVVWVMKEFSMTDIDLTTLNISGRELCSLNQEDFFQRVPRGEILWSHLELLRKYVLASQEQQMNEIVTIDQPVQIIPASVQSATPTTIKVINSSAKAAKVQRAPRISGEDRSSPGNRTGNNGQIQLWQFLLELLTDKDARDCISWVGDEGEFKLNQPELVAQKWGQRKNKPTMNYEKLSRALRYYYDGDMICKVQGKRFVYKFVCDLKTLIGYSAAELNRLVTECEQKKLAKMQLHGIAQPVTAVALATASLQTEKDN
How it was run: as §1

ERG = molecular target: T4, ERG (Homo sapiens, UniProt P11308 1-479); details: protein: recombinant; tags: N-terminal GST; dsDNA, one strand shown
T4 sequence: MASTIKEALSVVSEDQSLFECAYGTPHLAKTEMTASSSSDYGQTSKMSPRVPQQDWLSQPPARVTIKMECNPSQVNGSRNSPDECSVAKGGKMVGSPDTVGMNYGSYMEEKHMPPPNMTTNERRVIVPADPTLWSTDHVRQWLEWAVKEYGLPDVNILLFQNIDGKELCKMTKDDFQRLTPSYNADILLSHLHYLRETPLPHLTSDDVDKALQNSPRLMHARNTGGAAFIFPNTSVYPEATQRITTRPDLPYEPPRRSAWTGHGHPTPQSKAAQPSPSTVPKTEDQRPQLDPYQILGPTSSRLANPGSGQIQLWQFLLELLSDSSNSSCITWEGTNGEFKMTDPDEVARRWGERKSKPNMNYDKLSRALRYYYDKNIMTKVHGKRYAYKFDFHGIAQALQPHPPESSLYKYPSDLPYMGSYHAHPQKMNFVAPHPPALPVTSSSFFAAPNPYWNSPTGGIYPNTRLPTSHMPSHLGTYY
How it was run: as §1

ELF1 = ELF1 (Homo sapiens, UniProt P32519 1-619); details: protein: recombinant; tags: N-terminal GST; dsDNA, one strand shown
Chain of ELF1 (P32519 whole entry): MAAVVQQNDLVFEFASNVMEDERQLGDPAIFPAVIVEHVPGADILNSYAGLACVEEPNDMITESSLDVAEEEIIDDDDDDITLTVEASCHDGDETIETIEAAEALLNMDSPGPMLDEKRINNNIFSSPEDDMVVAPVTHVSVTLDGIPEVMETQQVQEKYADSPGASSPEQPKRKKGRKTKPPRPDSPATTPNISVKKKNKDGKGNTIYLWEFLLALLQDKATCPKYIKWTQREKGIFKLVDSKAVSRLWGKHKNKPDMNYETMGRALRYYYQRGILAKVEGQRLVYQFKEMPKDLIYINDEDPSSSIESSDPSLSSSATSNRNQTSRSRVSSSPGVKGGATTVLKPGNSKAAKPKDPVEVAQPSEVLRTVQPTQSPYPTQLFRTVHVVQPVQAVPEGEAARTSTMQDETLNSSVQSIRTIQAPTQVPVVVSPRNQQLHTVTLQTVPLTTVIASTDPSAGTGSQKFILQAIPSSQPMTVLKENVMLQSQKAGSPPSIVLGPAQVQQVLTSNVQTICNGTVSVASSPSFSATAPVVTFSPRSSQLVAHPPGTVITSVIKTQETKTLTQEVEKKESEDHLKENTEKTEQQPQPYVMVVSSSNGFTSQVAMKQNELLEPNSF
How it was run: as §1

EHF = molecular target: T5, EHF (Homo sapiens, UniProt Q9NZC4 1-300); details: protein: recombinant; tags: N-terminal GST; dsDNA, one strand shown
T5 sequence: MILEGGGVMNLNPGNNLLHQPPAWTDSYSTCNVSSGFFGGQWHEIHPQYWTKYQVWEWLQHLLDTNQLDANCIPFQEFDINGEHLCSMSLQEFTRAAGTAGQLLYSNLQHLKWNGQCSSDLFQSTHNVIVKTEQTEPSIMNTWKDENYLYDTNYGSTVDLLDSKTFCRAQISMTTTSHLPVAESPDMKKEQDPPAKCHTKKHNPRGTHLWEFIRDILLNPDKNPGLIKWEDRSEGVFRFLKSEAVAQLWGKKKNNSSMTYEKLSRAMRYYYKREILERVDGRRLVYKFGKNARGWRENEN
How it was run: as §1

SPI1 = SPI1 (Homo sapiens, UniProt P17947 1-270); details: protein: recombinant; tags: N-terminal GST; dsDNA, one strand shown
How it was run: as §1

SPIB = SPIB (Homo sapiens, UniProt Q01892 1-262); details: protein: recombinant; tags: N-terminal GST; dsDNA, one strand shown
Chain of SPIB (Q01892 whole entry): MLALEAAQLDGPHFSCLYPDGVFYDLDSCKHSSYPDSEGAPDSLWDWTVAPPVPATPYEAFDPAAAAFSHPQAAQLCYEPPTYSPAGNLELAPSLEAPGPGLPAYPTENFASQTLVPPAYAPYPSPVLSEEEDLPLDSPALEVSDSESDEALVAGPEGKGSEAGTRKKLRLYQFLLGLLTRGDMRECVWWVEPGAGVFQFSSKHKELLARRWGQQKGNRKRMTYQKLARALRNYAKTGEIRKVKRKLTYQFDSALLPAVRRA
How it was run: as §1

ELK3 = molecular target: T6, ELK3 (Homo sapiens, UniProt P41970 1-407); details: protein: recombinant; tags: N-terminal GST; dsDNA, one strand shown
T6 sequence: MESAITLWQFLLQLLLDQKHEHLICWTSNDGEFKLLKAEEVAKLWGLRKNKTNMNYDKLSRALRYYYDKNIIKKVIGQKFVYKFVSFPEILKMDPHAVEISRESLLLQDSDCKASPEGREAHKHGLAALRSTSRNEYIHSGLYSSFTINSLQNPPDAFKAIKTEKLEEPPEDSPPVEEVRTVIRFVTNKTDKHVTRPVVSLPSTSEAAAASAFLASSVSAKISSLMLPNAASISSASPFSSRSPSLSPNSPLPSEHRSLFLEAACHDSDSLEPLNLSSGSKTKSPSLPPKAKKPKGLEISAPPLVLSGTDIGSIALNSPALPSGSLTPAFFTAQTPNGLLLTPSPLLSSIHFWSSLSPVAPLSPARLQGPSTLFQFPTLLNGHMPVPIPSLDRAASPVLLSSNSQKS
How it was run: as §1

FEV = molecular target: T7, FEV (Homo sapiens, UniProt Q99581 1-238); details: protein: recombinant; tags: N-terminal GST; dsDNA, one strand shown
T7 sequence: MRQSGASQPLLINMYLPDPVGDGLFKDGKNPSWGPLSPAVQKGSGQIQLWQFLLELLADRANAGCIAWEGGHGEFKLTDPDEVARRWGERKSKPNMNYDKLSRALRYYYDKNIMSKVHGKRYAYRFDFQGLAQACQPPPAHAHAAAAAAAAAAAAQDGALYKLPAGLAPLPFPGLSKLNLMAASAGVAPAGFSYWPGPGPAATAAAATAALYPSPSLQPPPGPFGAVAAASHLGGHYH
How it was run: as §1

ETV5 = ETV5 (Homo sapiens, UniProt P41161 1-510); details: protein: recombinant; tags: N-terminal GST; dsDNA, one strand shown
Chain of ETV5 (P41161 whole entry): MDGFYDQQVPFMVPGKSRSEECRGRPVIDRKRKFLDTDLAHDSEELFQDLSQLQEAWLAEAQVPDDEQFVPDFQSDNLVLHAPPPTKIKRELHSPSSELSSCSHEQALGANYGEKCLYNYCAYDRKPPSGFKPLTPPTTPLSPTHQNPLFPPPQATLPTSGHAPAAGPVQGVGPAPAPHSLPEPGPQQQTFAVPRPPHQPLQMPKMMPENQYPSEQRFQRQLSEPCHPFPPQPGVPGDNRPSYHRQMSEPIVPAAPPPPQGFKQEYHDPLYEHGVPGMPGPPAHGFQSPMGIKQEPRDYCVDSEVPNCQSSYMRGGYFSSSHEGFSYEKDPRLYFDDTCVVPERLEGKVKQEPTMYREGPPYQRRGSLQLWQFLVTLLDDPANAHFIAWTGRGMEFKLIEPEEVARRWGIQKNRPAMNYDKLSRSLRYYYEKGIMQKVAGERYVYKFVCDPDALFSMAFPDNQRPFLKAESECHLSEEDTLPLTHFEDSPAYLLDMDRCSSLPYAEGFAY
How it was run: as §1

HSF1 = HSF1 (Homo sapiens, UniProt Q00613 1-529); details: protein: recombinant; tags: N-terminal GST; chain copies: 3; dsDNA, one strand shown
Chain of HSF1 (Q00613 whole entry): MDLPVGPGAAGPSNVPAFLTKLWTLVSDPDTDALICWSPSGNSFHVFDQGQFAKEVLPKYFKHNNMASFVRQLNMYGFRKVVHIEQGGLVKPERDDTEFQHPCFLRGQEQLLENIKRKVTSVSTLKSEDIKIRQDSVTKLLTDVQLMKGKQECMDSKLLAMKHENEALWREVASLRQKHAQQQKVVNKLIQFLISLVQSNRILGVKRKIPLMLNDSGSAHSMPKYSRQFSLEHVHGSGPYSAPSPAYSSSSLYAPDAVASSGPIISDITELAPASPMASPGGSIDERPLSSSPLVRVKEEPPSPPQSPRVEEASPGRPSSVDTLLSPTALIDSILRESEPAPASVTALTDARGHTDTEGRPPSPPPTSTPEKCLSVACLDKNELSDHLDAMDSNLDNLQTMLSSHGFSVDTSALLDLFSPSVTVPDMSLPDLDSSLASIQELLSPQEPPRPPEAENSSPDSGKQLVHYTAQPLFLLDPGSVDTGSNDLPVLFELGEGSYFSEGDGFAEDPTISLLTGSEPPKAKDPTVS
How it was run: as §1

SPIC = molecular target: T8, SPIC (Homo sapiens, UniProt Q8N5J4 1-248); details: protein: recombinant; tags: N-terminal GST; dsDNA, one strand shown
T8 sequence: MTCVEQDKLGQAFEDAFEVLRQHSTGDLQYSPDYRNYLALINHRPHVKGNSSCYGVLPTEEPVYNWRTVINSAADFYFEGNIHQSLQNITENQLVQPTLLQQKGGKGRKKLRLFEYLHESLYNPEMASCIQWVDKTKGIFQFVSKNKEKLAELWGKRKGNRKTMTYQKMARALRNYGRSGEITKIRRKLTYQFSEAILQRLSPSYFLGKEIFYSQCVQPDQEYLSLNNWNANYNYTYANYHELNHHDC
How it was run: as §1

ELF4 = ELF4 (Homo sapiens, UniProt Q99607 1-663); details: protein: recombinant; tags: N-terminal GST; dsDNA, one strand shown
Chain of ELF4 (Q99607 whole entry): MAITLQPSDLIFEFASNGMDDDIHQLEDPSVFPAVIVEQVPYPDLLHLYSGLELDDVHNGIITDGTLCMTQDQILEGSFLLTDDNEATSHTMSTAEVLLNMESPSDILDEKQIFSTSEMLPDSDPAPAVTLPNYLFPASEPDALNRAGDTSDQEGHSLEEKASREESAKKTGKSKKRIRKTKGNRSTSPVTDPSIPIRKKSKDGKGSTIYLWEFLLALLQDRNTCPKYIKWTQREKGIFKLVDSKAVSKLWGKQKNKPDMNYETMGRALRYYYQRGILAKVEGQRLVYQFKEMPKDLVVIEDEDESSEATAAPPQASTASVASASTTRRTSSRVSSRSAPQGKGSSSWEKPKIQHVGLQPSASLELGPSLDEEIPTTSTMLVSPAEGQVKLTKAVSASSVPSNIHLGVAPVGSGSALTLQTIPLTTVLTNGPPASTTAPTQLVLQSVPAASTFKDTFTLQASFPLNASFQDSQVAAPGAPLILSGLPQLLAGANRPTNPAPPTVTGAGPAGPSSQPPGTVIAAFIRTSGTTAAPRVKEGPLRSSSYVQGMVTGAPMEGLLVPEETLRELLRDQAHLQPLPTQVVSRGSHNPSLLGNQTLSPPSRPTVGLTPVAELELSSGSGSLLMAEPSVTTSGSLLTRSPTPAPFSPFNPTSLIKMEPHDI
How it was run: as §1

ELK4 = molecular target: T9, ELK4 (Homo sapiens, UniProt P28324-2 1-405); details: protein: recombinant; tags: N-terminal GST; dsDNA, one strand shown
T9 sequence: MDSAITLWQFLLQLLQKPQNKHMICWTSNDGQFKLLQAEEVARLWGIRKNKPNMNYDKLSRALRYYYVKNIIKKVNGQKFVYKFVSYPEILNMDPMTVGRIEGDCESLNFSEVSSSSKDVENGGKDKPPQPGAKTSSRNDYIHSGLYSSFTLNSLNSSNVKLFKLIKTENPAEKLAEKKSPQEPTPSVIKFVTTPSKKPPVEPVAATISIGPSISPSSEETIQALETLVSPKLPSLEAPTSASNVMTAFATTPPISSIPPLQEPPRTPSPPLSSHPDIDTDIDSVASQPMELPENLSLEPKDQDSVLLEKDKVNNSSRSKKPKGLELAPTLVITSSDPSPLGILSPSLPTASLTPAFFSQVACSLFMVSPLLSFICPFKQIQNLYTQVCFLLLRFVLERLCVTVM
How it was run: as §1

ETV2 = molecular target: T10, ETV2 (Homo sapiens, UniProt O00321 1-342); details: protein: recombinant; tags: N-terminal GST; dsDNA, one strand shown
T10 sequence: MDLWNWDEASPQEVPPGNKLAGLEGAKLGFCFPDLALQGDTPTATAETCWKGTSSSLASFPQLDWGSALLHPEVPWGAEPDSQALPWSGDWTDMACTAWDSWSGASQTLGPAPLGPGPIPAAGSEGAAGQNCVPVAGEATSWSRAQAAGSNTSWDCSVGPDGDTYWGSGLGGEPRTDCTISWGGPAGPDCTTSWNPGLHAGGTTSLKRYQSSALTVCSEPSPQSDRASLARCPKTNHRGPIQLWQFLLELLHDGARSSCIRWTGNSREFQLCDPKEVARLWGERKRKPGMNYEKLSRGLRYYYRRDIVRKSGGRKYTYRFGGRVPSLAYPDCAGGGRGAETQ
How it was run: as §1

ELF3 = molecular target: T11, ELF3 (Homo sapiens, UniProt P78545 1-371); details: protein: recombinant; tags: N-terminal GST; dsDNA, one strand shown
T11 sequence: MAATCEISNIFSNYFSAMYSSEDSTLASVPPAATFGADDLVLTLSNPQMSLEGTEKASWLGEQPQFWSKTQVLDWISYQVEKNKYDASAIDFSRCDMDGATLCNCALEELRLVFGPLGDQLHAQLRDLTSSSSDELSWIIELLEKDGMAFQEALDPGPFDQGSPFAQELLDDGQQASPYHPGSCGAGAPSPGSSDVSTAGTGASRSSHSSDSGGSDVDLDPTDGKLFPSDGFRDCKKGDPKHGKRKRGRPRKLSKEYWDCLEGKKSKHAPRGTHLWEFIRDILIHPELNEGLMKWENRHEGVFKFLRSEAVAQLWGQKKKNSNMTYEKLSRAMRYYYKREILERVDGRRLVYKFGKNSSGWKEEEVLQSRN
How it was run: as §1

CRX = CRX (Homo sapiens, UniProt O43186 1-299); details: protein: recombinant; tags: N-terminal GST; dsDNA, one strand shown
Chain of CRX (O43186 whole entry): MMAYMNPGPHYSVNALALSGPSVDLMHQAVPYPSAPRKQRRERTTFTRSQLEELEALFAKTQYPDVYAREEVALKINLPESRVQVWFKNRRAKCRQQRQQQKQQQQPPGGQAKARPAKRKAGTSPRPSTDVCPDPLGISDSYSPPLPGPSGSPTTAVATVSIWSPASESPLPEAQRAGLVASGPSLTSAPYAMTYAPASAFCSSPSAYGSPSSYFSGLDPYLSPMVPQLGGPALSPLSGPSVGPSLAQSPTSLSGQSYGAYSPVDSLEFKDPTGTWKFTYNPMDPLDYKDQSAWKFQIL
How it was run: as §1

ETV1 = ETV1 (Homo sapiens, UniProt P50549 1-477); details: protein: recombinant; tags: N-terminal GST; dsDNA, one strand shown
Chain of ETV1 (P50549 whole entry): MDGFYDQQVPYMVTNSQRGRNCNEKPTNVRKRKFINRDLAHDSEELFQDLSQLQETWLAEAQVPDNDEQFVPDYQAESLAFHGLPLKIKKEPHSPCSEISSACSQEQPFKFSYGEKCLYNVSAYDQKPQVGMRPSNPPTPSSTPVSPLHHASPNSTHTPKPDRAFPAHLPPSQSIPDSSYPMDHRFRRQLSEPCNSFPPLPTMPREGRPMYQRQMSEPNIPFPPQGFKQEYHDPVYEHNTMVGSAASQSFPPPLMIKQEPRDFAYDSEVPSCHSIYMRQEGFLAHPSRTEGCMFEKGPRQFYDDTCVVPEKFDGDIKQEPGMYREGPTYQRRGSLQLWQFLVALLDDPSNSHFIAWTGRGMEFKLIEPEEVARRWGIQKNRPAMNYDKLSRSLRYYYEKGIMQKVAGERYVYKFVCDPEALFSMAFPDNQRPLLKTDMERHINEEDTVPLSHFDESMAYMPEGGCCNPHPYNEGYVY
How it was run: as §1

Sequence: TAAGAT
- binding signal (FLI1): 1.17 fold enrichment (6-mer frequency, TF over GST control)
- binding signal (ELK1): 1.26 fold enrichment (6-mer frequency, TF over GST control)
- binding signal (GABPA): 1.19 fold enrichment (6-mer frequency, TF over GST control)
- binding signal (ERG): 1.21 fold enrichment (6-mer frequency, TF over GST control)
- binding signal (ELF1): 1.24 fold enrichment (6-mer frequency, TF over GST control)
- binding signal (EHF): 1.3 fold enrichment (6-mer frequency, TF over GST control)
- binding signal (SPI1): 1.21 fold enrichment (6-mer frequency, TF over GST control)
- binding signal (SPIB): 1.31 fold enrichment (6-mer frequency, TF over GST control)
- binding signal (ELK3): 1.2 fold enrichment (6-mer frequency, TF over GST control)
- binding signal (FEV): 1.15 fold enrichment (6-mer frequency, TF over GST control)
- binding signal (ETV5): 1.13 fold enrichment (6-mer frequency, TF over GST control)
- binding signal (HSF1): 1.76 fold enrichment (6-mer frequency, TF over GST control)
- binding signal (SPIC): 1.25 fold enrichment (6-mer frequency, TF over GST control)
- binding signal (ELF4): 1.21 fold enrichment (6-mer frequency, TF over GST control)
- binding signal (ELK4): 1.29 fold enrichment (6-mer frequency, TF over GST control)
- binding signal (ETV2): 1.31 fold enrichment (6-mer frequency, TF over GST control)
- binding signal (ELF3): 1.3 fold enrichment (6-mer frequency, TF over GST control)
- binding signal (CRX): 2.49 fold enrichment (6-mer frequency, TF over GST control)
- binding signal (ETV1): 1.28 fold enrichment (6-mer frequency, TF over GST control)
